Bioassay records as filed in PubChem.
Compounds with a hit are over-represented: about 7.9% of the library has one in this group of screens.
KB-3-1 cytotox: kills parental KB-3-1 adenocarcinoma cells; KB-3-1 viability, CellTiter-Glo ATP luminescence, 72 h; AID 1347075; Potency, µM (doses to about 46.1 µM), hits mostly cytotoxic; 1.4% of 400,000 active; also: % is scaled to controls: 0 for no effect and ±100 for the full control effect; nearly all actives have a fitted effect of over 60% in size
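Viability of parental KB-3-1 cells, measured by CellTiter-Glo luminescence, followed a 72 h incubation at 37 °C with pinned compounds in phenol-red-free DMEM containing 10% FBS.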
HT1080 IDH1KD tx: kills HT-1080 cells with IDH1 knockdown | HT-1080 IDH1 knockdown viability, ATP luminescence, 48 h | Potency, µM (doses to about 46.1 µM), for inactives: at the highest dose activity, negative = toxicity, actives largely listed as cytotoxic | 2% of 360,000 active;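 also: 0% = DMSO wells and -100% = cell-free medium wells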
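In this qHTS, HT-1080 cells depleted of IDH1 are exposed for 48 h at 37 °C to compound titrations. Toxicity is scored from CellTiter-Glo luminescence, with DMSO as full viability and medium alone as none.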
HT1080NT lethal: kills 2HG-producing HT-1080-NT fibrosarcoma cells | 1.6% of 360,000 active | HT-1080-NT fibrosarcoma viability, CellTiter-Glo ATP luminescence, 48 h | Potency, µM (highest dose often 46.1 µM), for inactives: top-dose activity, negative = less viability, hits mostly cytotoxic | AID 686970;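 also: NT is the 2HG producing partner of a matched IDH1 knockdown line; 0% = DMSO-treated cells and -100% = media-only wells without cells; nearly all actives have a fitted effect of over 55% in size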
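Compounds were tested in concentration-response format on HT-1080-NT cells for 48 hours at 37 degrees C. Cell viability came from CellTiter-Glo luminescence; curves were classified by r2, response magnitude and activity.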
MCF10A rereplic: DNA re-replication induction in MCF 10a cells. MCF 10A DNA re-replication, Hoechst nuclear intensity, 48 h. AID 624296. Potency, µM (titrated, usually from 46.1 µM), for inactives: at the top dose activity, positive = re-replication, hits mostly activators. 2.9% of 350,000 active; also: % of control where 0% means no effect; nearly all actives have a fitted effect of over 50% in size
SW480 rerep: induces DNA re-replication in SW480 colon adenocarcinoma cells. SW480 DNA re-replication, Hoechst DNA content imaging, 48 h. Potency, µM (doses to about 46.1 µM), without a hit: at the highest dose re-replication activation, usual class: activators. 1.8% of 340,000 active. AID 624297; also: % of control where 0% means no effect; nearly all actives have a fitted effect of over 55% in size
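Cells (250 per well) received 23 nL compound or DMSO by pin tool and were kept 48 hr at 37 C, 5% CO2. Nuclei were then stained with Hoechst for 40 min and scanned for DNA content.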
KB-V1 MDR tox: kills drug-selected multidrug resistant KB-V1 cells; KB-V1 MDR cells viability, CellTiter-Glo, 72 h; AID 1347076; Potency, µM (series often up to 46.1 µM), actives largely listed as cytotoxic; 3.4% of 400,000 active; also: % is scaled to controls: 0 for no effect and ±100 for the full control effect; nearly all actives have a fitted effect of over 60% in size
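Cells of the MDR subline KB-V1 are plated, dosed with compound at multiple concentrations, and incubated 72 h at 37 degrees C; CellTiter-Glo is then added and luminescence read after 10 min.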
Starred values were filed as active, the others as inactive; i = inactive; ? = inconclusive; · = no result shown; ! = not active in a repeat; [ ] = remark or other dose. Calls follow the shape of the dose curve; as a rule, active = well fitted curve in the direction sought with a large enough effect; inconclusive = small, poorly fitted or top-dose-only effect, or another doubt; inactive = no such curve, though single readings can be large; an effect the other way counts as inactive or inconclusive. Potency is read from the fitted curve at half-maximal effect.

SMILES	KB-3-1 cytotox	HT1080 IDH1KD tx	HT1080NT lethal	MCF10A rereplic	SW480 rerep	KB-V1 MDR tox
CC1(C(=O)NS(=O)(=O)c2ccc(Cl)cc2)CCN1C(=O)Cc1ccccc1 (stereo not given)	i	18%	?	·	·	i
CC12CC(c3ccccc3O1)N(C(=O)c1ccco1)C(=S)N2c1ccc(F)cc1 (stereo not given)	i	?	?	12µM*	12%	i
Cc1cc(C(=O)N2CCN(C/C=C/c3ccccc3)CC2)cs1	i	-6%	-3%	5%	-5%	16µM*
COCCOC(=O)c1[nH]c2c(c1C)C(=O)CC(c1ccc(N(C)C)cc1)C2 (stereo not given)	i	1%	4%	8%	-3%	i
CC(=O)Oc1cc2c(cc1Cl)C1(CC(c3ccccc3Cl)O2)CC(C)(C)NC(=S)N1 (stereo not given)	i	23µM*	16µM*	?	-12%[9.22 µM]	?
Cc1cccc(N2CCN(C(=O)C3CCN(S(=O)(=O)c4ccc5c(c4)oc(=O)n5C)CC3)CC2)c1C	i	·	·	·	·	i
COc1ccc2[nH]c(C(=O)N/N=C/c3ccccc3OC)cc2c1	?	?	?	27%	?	i
Cc1ccc(-c2c[n+](Cc3cccc(Cl)c3)c3n2CCC3)cc1	8.2µM*	?	?	9%	-5%	i
O=C(Nc1ccccc1)C1C2CCC3C(CCC21)C3(Cl)Cl (stereo not given)	i	-3%	-1%	12%	13%	i
O=C(Nc1ccc(S(=O)(=O)N2CCCCC2c2cccnc2)cc1)c1ccc(Br)cc1 (stereo not given)	?	·	·	·	·	12µM*
Cc1ccc(S(=O)(=O)N2CCN(C(=O)COC(=O)Cc3c(F)cccc3Cl)CC2)c(C)c1	i	1%	-1%	-10%	9%	i
COc1cc(/C=C2/SC(=O)NC2=O)ccc1OC(=O)c1ccco1	10µM*	-22%	-6%	?	0%	?
O=C(Nc1ccc(N2CCCC2)c(Cl)c1)c1ccc2c(c1)OCCO2	?	-6%	-1%	11%	1%	i
COc1ccc(C(=O)NC(c2ccco2)c2cc(Cl)c3cccnc3c2O)cc1 (stereo not given)	i	·	·	·	·	?
Cc1c(CN2CCC(C(=O)Nc3cccc(-c4cccc(Cl)c4)c3)CC2)cnn1C	i	-24%	?	7%	5%	i
CC(OC(=O)C1CC=CCC1C(N)=O)C(Cl)=C(Cl)Cl (stereo not given)	i	4%	1%	-1%	-3%	?
O=C(/C=C/c1ccccc1)c1c[nH]c2ccccc12	i	0%	-1%	-1%	?	i
CCOC(=O)N1CCN(C(=O)c2cnn(-c3cccc(C)c3)c2-n2cccc2)CC1	i	·	·	·	·	i
CC(=O)c1ccc2noc(-c3ccccc3)c2c1	i	1%	14%	-3%	25%	?
CCCCn1c(=O)cc(O)c2ccccc21	i	-1%	-2%	-1%	2%	i
CCC1CCCCN1C(=O)CSc1nc2c([nH]c3ccccc32)c(=O)n1C (stereo not given)	i	3%	9%	1%	-4%	23µM*
CCOC(=O)c1c(-c2ccccc2)oc2ccc(OCC(O)CNCCN(C)C)cc12 (stereo not given)	?	13µM*	18µM*	?	19%	?
CCN(CC(=O)Nc1cc(Cl)ccc1C)C(=O)c1oc2ccc(OC)cc2c1C	i	-4%	0%	15%	-4%	16µM*
CSC(=Nc1ccccc1)N=C(SCc1ccccc1)N(C)C	4.1µM*	13µM*	21µM*	?	7.3µM*	5.8µM*
Cc1c(CN2CCC(CO)(CCOc3ccccc3)CC2)[nH]c2c(Cl)cccc12	?	18µM*	21µM*	?	?	?
SMILES	KB-3-1 cytotox	HT1080 IDH1KD tx	HT1080NT lethal	MCF10A rereplic	SW480 rerep	KB-V1 MDR tox
CN1CCc2c(c3ccccc3n2Cc2ccccc2)C1	?	16µM*!	?	23%	?	?
COC(=O)Nc1ccc(S(=O)(=O)N2CCCc3cccc(O)c32)cc1	?	?	?	13µM*	26µM*	?
O=C1N/C(=N/NC(=O)c2cccc3ccccc23)S/C1=C\c1ccccc1OCc1ccccc1	?	?	?	23µM*	5%	i
N/C(Cn1cncn1)=N\OC(=O)c1ccc(Cl)cc1Cl	i	-5%	11%	0%	-5%	i
Clc1ccc(-c2cnc3n2CCC3)cc1	i	?	35µM*	20%	-2%	i
O=C(Nc1nnc([C@@H]2O[C@H](CO)[C@@H](O)[C@H]2O)s1)Nc1ccccc1C(F)(F)F	i	14%	-3%	·	·	i
CCOC(=O)/C(C#N)=C1/C=CN(Cc2ccccc2)C=N1	i	-3%	?	12%	0%	13µM*
CCc1nc(SCC(=O)N2c3ccccc3CC2C)c2c(C)c(C)sc2n1 (stereo not given)	i	?	6.3µM*	?	21µM*	i
COc1cc2c(cc1OC)[C@H](C)N(C(=O)NCc1ccccc1)CC2	?	21µM*	?	?	?	?
COc1ccc([N+](=O)[O-])cc1CN1CCN(c2ncc(Cc3ccccc3)cn2)CC1	?	?	?	·	·	7.3µM*
CC(C)NC(=O)c1cccc(C(F)(F)F)c1	i	4%	16%	-22%	-5%	i
COc1ccc(-c2cc(CNc3nc(NCc4ccccc4OC)nc4ccsc34)on2)cc1	i	15µM*	18µM*	·	·	i
Cc1cccn2c(=O)c3cc(C#N)c(=NC(=O)c4cccs4)n(CCCOC(C)C)c3nc12	i	2%	0%	?	21µM*	?
COc1ccc(C(=O)C(CN2CCCC2)c2ccccc2)cc1 (stereo not given)	7.1µM*	13µM*	11µM*	?	?	7.1µM*
Cc1nc2ncnn2c(N2CCCC(C(=O)Nc3ccccc3Br)C2)c1C (stereo not given)	i	-26%	-18%	4%	-7%	10µM*
CCNC(=O)Nc1cc(S(=O)(=O)Nc2ccc(OC)cc2)ccc1N1CCOCC1	i	-13%	-18%	-4%	-4%	i
COc1ccc(NC(=O)c2[nH]c(C)c(C(C)=O)c2C)cc1Cl	i	-15%	-16%	?	?	i
O=C(CSc1nnc(-c2ccncc2)n1-c1ccccc1)N1CCN(c2ccc(Cl)cc2)CC1	i	5%	10%	?	-10%	16µM*
COc1ccc(CCNC(=O)c2cc(-c3ccccc3)nc3ccccc23)cc1OC	i	·	·	·	·	23µM*
Fc1ccc(CSc2ncnc3scc(-c4ccccc4)c23)cc1	i	-2%	2%	22%	0%	15µM*
COc1ccc(C2=C(C)C(=O)N(Cc3ccc(C(=O)NCc4ccccc4C)cc3)S2(=O)=O)cc1	i	·	·	·	·	i
CCCc1cnc(Nc2nc(C(N)Cc3ccc(OC)cc3)cs2)nc1 (stereo not given)	?	?	21µM*	·	·	?
